VACV mCherry inh = inhibitors of vaccinia virus infection (mCherry reporter signal); hit rate 0.63% among 310,000; Vaccinia virus mCherry reporter infection, fluorescence; AID 720579; Potency, µM (series often up to 36.5 µM), actives largely listed as inhibitors; calls by dose curve; tested in A549 cells; further: nearly all actives have a fitted effect of over 35% in size
RE007 growth inh = less growth of the S. pombe RE007 Vpr strain; Potency, µM (top dose mostly 92.2 µM), usual class: inhibitors; S. pombe RE007 Vpr strain, BacTiter-Glo ATP luminescence, 24 h; hit rate 0.21% among 360,000; active means well fitted falling curve with a large enough effect; inconclusive means small, poorly fitted or top-dose-only effect; inactive means no such curve, though single readings can be large or run the other way; further: nearly all actives have a fitted effect of over 50% in size
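Fission yeast strain RE007, carrying one chromosomally integrated HIV-1 vpr copy, was seeded at OD 0.01 in PMG+AL medium with 23 nL pinned compound. After 24 h at 30 °C and 99% humidity, viability was read by BacTiter-Glo luminescence.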
Tb PYK inh = inhibitors of Trypanosoma brucei pyruvate kinase. TbPYK enzyme, Kinase-Glo Plus ATP luminescence, 45 min. hit rate 0.12% among 410,000. AID 624173. Q57TT1. Potency, µM (doses to about 76.8 µM), usual class: inhibitors; further: nearly all actives have a fitted effect of over 50% in size
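ADP (130 uM final) triggers the TbPYK reaction after compound addition; incubation is 45 min at room temperature. Kinase-Glo Plus is then added and luminescence imaged. Normalized data are fitted to concentration-effect curves.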
AMA1 RON2 block = inhibitors of Plasmodium falciparum AMA1-RON2 interaction; AlphaScreen AMA1-biotinylated RON2 peptide binding; Potency, µM (series often up to 58.2 µM), most hits filed as inhibitors; hit rate 0.2% among 360,000; further: nearly all actives have a fitted effect of over 45% in size
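AMA1 (3D7) with his tag at 25 nM final met compounds first, then biotinylated RON2 peptide at 25 nM; detection used donor plus acceptor beads, 10 µg/mL apiece, read by AlphaScreen after 30 min at room temperature.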
LmPK inhibitor = blocks Leishmania mexicana pyruvate kinase activity. purified LmPK, Kinase-Glo ATP luminescence, 1 h. Potency, µM (highest dose often 57.5 µM), hits mostly inhibitors. hit rate 0.37% among 290,000. AID 1721
Target sequence (Q27686 whole entry, looked up): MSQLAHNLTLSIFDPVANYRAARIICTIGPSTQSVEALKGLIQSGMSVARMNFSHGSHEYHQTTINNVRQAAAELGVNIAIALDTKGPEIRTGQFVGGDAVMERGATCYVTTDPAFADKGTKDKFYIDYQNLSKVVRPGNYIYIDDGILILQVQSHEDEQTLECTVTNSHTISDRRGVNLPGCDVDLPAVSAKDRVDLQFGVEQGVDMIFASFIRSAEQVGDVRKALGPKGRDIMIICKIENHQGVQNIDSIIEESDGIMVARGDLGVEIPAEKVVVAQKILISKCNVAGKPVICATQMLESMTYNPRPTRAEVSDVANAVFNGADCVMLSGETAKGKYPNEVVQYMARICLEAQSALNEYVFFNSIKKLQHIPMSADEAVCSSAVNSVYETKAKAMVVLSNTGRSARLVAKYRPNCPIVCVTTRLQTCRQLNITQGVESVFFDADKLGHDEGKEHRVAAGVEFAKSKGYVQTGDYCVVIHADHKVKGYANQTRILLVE
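Screened at intermediate enzyme activity to detect both inhibitors and activators: LmPK at 0.1 nM, with a 0.5 nM enzyme column as activation reference. PEP 0.5 mM, ADP 0.1 mM; ATP detected by luminescence after 1 h.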
VACV Venus inh = vaccinia inhibition (Venus reporter) | Vaccinia virus Venus reporter expression, fluorescence | Potency, µM (series often up to 36.5 µM), actives largely listed as inhibitors | hit rate 0.46% among 330,000 | AID 720580; calls by dose curve; tested in A549 cells; further: nearly all actives have a fitted effect of over 30% in size
Large screens that a line does not name were inactive. An excerpt weighted towards active compounds, which were near 1.3% of everything screened. Unless noted, the call rests on the fitted dose curve; in most records, active means well fitted curve in the direction sought with a large enough effect; inconclusive means small, poorly fitted or top-dose-only effect, or another doubt; inactive means no such curve, though single readings can be large; an effect the other way counts as inactive or inconclusive.

COc1cc(=O)n2c(c1C(=O)N(C)Cc1nccs1)CCN(Cc1ccc(F)c(F)c1)CC2	none (no result: RE007 growth inh, Tb PYK inh, AMA1 RON2 block, LmPK inhibitor)
COc1ccc(C(CCNC(C)c2ccccc2)c2ccc(F)cc2)cc1 (centres undefined)	VACV mCherry inh 11µM, VACV Venus inh inconclusive (no result: RE007 growth inh)
CCN(CC)C1CC(=O)N(c2cccc(Cl)c2)C1=O (centres undefined)	RE007 growth inh 5.62µM
Cc1cccc(C)c1OCC(O)CN1CCN(c2ccccn2)CC1 (centres undefined)	none
C(=C\c1ccc2ccccc2n1)/c1ccc2ccccc2n1	none (no result: RE007 growth inh, Tb PYK inh, AMA1 RON2 block, LmPK inhibitor)
CC(=O)Oc1ccc(C(=O)O)cc1OC(C)=O	none
N=c1nc2n(cc1F)C1OC(CO)C(O)C1O2 (centres undefined)	VACV mCherry inh 5.62µM, VACV Venus inh inconclusive (no result: LmPK inhibitor)
CCN(CC)C1CCN(C(=O)c2cnn(-c3nccc(-c4ccco4)n3)c2C(C)C)C1 (centres undefined)	none (no result: RE007 growth inh, Tb PYK inh, AMA1 RON2 block, LmPK inhibitor)
Fc1ccccc1/C=C/c1ccc2ccccc2n1	RE007 growth inh inconclusive, Tb PYK inh inconclusive, LmPK inhibitor 12.6µM
CCOC(=O)c1ccc(N2C(=O)CC(N3CCOCC3)C2=O)cc1 (centres undefined)	RE007 growth inh 35.5µM
O=C(CCCOc1ccc(Cl)cc1Cl)N/N=C/c1ccccc1O	VACV mCherry inh 7.1µM, VACV Venus inh inconclusive
C(=Cc1c[nH]c2ccccc12)c1ccc2ccccc2n1	VACV mCherry inh 0.708µM, RE007 growth inh inconclusive (no result: LmPK inhibitor)
O=C(C1CCN(C2CC(=O)N(c3ccc(Cl)cc3)C2=O)CC1)N1CCOCC1 (centres undefined)	RE007 growth inh 12.6µM (no result: VACV mCherry inh)
COc1ccc(OC)c(-c2ccnc(-n3ncc(C(=O)N4CCN(CCO)CC4)c3C3CC3)n2)c1	none (no result: RE007 growth inh, Tb PYK inh, AMA1 RON2 block, LmPK inhibitor)
O=C(O)c1ccc(N2C(=O)CC(N3CCN(c4ccc(Cl)cc4)CC3)C2=O)cc1 (centres undefined)	none (no result: VACV mCherry inh, VACV Venus inh)
CCc1nc2cc(C(=O)N[C@H]3CCCCNC3=O)cc(NC(=O)c3ccccc3OC)c2n1C	none (no result: RE007 growth inh, Tb PYK inh, AMA1 RON2 block, LmPK inhibitor)
O=C(CCCOc1ccc(Cl)cc1Cl)N/N=C/c1ccccc1	VACV Venus inh inconclusive (no result: RE007 growth inh)
Cc1ccccc1-n1cc(CNC(=O)CN2Cc3ccccc3OC(C)C2)cn1 (centres undefined)	none (no result: RE007 growth inh, Tb PYK inh, AMA1 RON2 block, LmPK inhibitor)
CCOC(=O)c1c(C)oc2c1c(CN1CCN(C(=O)OCC)CC1)c(O)c1ccccc12	AMA1 RON2 block inconclusive
COC1=C(C)C(=O)C2=C(C1=O)C1C3CC4=C(C(=O)C(OC)=C(C)C4=O)C(CNC(=O)C(C)=O)N3C(C#N)C(C2)N1C (centres undefined)	VACV mCherry inh inconclusive, VACV Venus inh 1µM (no result: LmPK inhibitor)
CCOC(=O)C1CCN(C2CC(=O)N(c3cccc(Cl)c3)C2=O)CC1 (centres undefined)	RE007 growth inh 10µM
C(=Cc1c[nH]c2ccccc12)c1nccc2ccccc12	VACV mCherry inh inconclusive, RE007 growth inh inconclusive (no result: LmPK inhibitor)
CCC1CN(CC(=O)NC(C)c2cn(C)nc2C)Cc2cc(OC)ccc2O1 (centres undefined)	none (no result: RE007 growth inh, Tb PYK inh, AMA1 RON2 block, LmPK inhibitor)
CCCCCCCCCCCCCCCC[n+]1cccc2ccccc21	VACV mCherry inh 10µM, RE007 growth inh 11µM, VACV Venus inh 10µM
COC(=O)C1CCN(C2CC(=O)N(c3cc(C)cc(C)c3)C2=O)CC1 (centres undefined)	RE007 growth inh 35.5µM
O=C1NC(=S)N(Cc2ccco2)C(=O)/C1=C\c1cccs1	none (no result: VACV mCherry inh, RE007 growth inh, Tb PYK inh, AMA1 RON2 block, VACV Venus inh)
CCc1cnc2c(c1SC(C(C)=O)C(=O)N(C)C)c(=O)n(C)c(=O)n2C (centres undefined)	Tb PYK inh 14µM (no result: RE007 growth inh, AMA1 RON2 block, LmPK inhibitor)
CCN(CC)C1CCN(C(=O)c2cnn(-c3nccc(-c4ccccc4OC)n3)c2-c2ccco2)C1 (centres undefined)	none (no result: RE007 growth inh, Tb PYK inh, AMA1 RON2 block, LmPK inhibitor)
Cc1c(C(=O)N2CCOc3ccccc3C2)sc2ncnc(NCCCN3CCOCC3)c12	none (no result: RE007 growth inh, Tb PYK inh, AMA1 RON2 block, LmPK inhibitor)
O=C(O[C@H]1CN2CCC1CC2)N1CCc2ccccc2[C@@H]1c1ccccc1	none (no result: VACV mCherry inh, RE007 growth inh, AMA1 RON2 block, LmPK inhibitor, VACV Venus inh)
COc1cc(=O)n2c(c1C(=O)NCc1ccc3c(c1)OCO3)CCN(C(=O)c1ccccc1F)CC2	none (no result: RE007 growth inh, Tb PYK inh, AMA1 RON2 block, LmPK inhibitor)
CO/N=C(\C(=O)N[C@@H]1C(=O)N2C(C(=O)[O-])=C(C[n+]3cccc4c3CCCC4)CS[C@H]12)c1csc(N)n1	none (no result: VACV mCherry inh, RE007 growth inh, AMA1 RON2 block, LmPK inhibitor, VACV Venus inh)
C=C(C(=O)c1ccccc1)C(NC(C)(C)C)c1ccccc1 (centres undefined)	VACV mCherry inh 18µM, VACV Venus inh inconclusive (no result: LmPK inhibitor)

Screening results deposited in PubChem by National Center for Advancing Translational Sciences (NCATS).
